Screening data deposited in PubChem BioAssay by National Center for Advancing Translational Sciences (NCATS).
Glioma ERSR ind: induces the endoplasmic reticulum stress response in human glioma cells. U87-MG GRP78 promoter luciferase reporter, 16 h. Potency, µM, for the others: at the highest dose activation, actives largely listed as activators. hit rate 0.02% among 420,000. AID 602332; also: series mostly up to about 76 µM; % of control where 0% means no effect; nearly all actives have a fitted effect of over 35% in size
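ERSR induction read as luciferase luminescence (Bright-Glo, 10 min at room temperature) in stably transfected human U87-MG glioma cells exposed to compounds for 16 h, using GRP78 as sensor.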
FUS suppressor: suppressors of FUS proteinopathy in yeast | S. cerevisiae FUS-expressing, growth rescue, OD600, 24 h | Potency, µM (doses to about 76.6 µM), actives largely listed as activators | hit rate 0.24% among 390,000 | AID 1347120;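 also: plate controls were DMSO vehicle for no effect and reference control for full effect; nearly all actives have a fitted effect of over 55% in size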
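Absorbance at 600 nm, taken 24hr after compound addition, measured rescue of FUS-yeast growth at 30C. Induction used 2% galactose with seeding at OD 0.005. Controls: CP55940 from 92uM final, DMSO only.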
MBNL1-CUG inh: blocks human MBNL1 binding to CUG repeat RNA; hit rate 0.036% among 280,000; TR-FRET MBNL1-His/biotin-(CUG)12 binding, 665/545 ratio; AID 2675; Q9NR56; Potency, µM (top dose mostly 57.5 µM), without a hit: at the highest dose activity change, negative = inhibition, most hits filed as inhibitors; active = well fitted inhibition curve with a large enough effect in the signal ratio, with a control signal flat, not every such curve was filed as active; inconclusive = small, poorly fitted or top-dose-only effect, or effect the other way, or a change in a side signal; inactive = no such curve, though single readings can be large or run the other way; the % refers to the signal ratio; also: % is scaled to controls: 0 for no effect and ±100 for the full control effect
Target sequence (Q9NR56 whole entry, looked up): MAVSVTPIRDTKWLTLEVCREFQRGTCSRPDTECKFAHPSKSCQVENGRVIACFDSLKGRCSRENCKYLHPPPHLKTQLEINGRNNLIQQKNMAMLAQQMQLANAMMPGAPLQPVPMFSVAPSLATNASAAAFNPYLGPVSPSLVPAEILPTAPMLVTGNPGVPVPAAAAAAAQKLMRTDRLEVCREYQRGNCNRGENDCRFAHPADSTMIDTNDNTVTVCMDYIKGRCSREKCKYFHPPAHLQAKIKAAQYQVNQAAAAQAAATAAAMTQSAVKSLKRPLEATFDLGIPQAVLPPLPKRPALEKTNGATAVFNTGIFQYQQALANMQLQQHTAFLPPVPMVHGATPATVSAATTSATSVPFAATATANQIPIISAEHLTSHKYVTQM
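Compound titration spanned 92 nM–58 uM against the MBNL1-His/biotin-(CUG)12 complex. After 60 min at room temperature with 5 nM streptavidin-XL665 and 0.055 ng/ul terbium anti-His, ratiometric 665/545 nm emission (Ex 340 nm) normalized to controls.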
aSyn rescue: inhibitors of alpha-synuclein toxicity in yeast; hit rate 0.14% among 370,000; Potency, µM (top dose mostly 46.1 µM), for inactives: at the top dose growth rescue (activation), hits mostly activators; AID 652106; Yeast expressing alpha-synuclein, growth rescue, BacTiter-Glo, 24 h; also: % of control where 0% means no effect; nearly all actives have a fitted effect of over 65% in size
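Galactose-induced alpha-syn yeast (OD600=0.02, raffinose-pregrown) + pinned cpd, 24 hr, 30 deg C; growth by BacTiter-Glo luminescence. Growth restoration scores as activation.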
TDP-43 yeast inh: rescues yeast growth from TDP-43 toxicity | AID 652104 | TDP-43 expressing yeast growth rescue, BacTiter-Glo, 24 h | hit rate 1.8% among 410,000 | Potency, µM (series often up to 46.1 µM), without a hit: at the highest dose growth rescue (activation), hits mostly activators; also: % of control where 0% means no effect; nearly all actives have a fitted effect of over 50% in size
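Luminescence from BacTiter-Glo reports growth of TDP-43-expressing yeast after 24 hr at 30 deg C with compound. Cells were raffinose-pregrown to mid-log, then seeded in galactose medium at OD600=0.02.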
Abeta yeast res: restores growth of yeast expressing A-beta42 peptide | hit rate 0.063% among 410,000 | Potency, µM (top dose mostly 46.1 µM), most hits filed as activators | yeast expressing A-beta42, growth rescue, OD600, 48 h; response scale: 0% DMSO, 100% iron-clioquinol control; also: nearly all actives have a fitted effect of over 55% in size
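Growth rescue measured by 600 nm absorbance after 48 h yeast culture at 30 C with compound. Values normalized between DMSO and an equimolar ferric chloride plus clioquinol control.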
* hit, by the source's call. Shown are actives, neighbours in structure and some others; about 2% of the full set was active somewhere. Unless noted, calls follow the shape of the dose curve; as a rule, active = well fitted curve in the direction sought with a large enough effect; inconclusive = small, poorly fitted or top-dose-only effect, or another doubt; inactive = no such curve, though single readings can be large; an effect the other way counts as inactive or inconclusive. Potency is read from the fitted curve at half-maximal effect.

For CCCCC/C=C/C1=CC(=O)C[C@H](c2ccc3c(c2)OCO3)C1 the results were Glioma ERSR ind -2.4%, FUS suppressor inactive, aSyn rescue -7.7%, TDP-43 yeast inh 24.3% and Abeta yeast res inactive.
`CO[C@@]1(NC(=O)CSC(F)F)C(=O)N2C(C(=O)O)=C(CSc3nnnn3CCO)CO[C@@H]21` gave Glioma ERSR ind -3.1%.
Screening COc1ccccc1CC(=O)N1CCN(c2cccc(Cl)c2)CC1 returned Glioma ERSR ind -0.9%, FUS suppressor inactive, MBNL1-CUG inh 3.2%, aSyn rescue 3.1%, TDP-43 yeast inh 12.6µM* and Abeta yeast res inactive.
Cc1ccccc1CN1CCc2nnc(C(C)NC(=O)C3CCN(C)CC3)n2CC1 (configuration not stated) was read as Glioma ERSR ind -4.8%.
Cc1ccc2c(CC(=O)Nc3nc(C)cs3)coc2c1 was read as Glioma ERSR ind -3.7%, FUS suppressor inactive, MBNL1-CUG inh -3.4%, aSyn rescue -12.4%, TDP-43 yeast inh 11.2µM* and Abeta yeast res inconclusive.
`O=S(=O)(c1ccc(CN2CCOCCOCCN(Cc3ccc(S(=O)(=O)C(F)(F)F)cc3)CCOCC2)cc1)C(F)(F)F` gave FUS suppressor inactive.
C/C(=N\Nc1nc(C)c(C)s1)c1ccc([N+](=O)[O-])cc1 was read as Glioma ERSR ind -10.6%, FUS suppressor inactive, MBNL1-CUG inh inconclusive, aSyn rescue -6.7%, TDP-43 yeast inh 12.6µM* and Abeta yeast res inactive.
COC(=O)c1ccccc1NC(=O)c1ccc(=O)n(Cc2cccc(C)c2)c1 was read as Glioma ERSR ind -1.5%, FUS suppressor inactive, aSyn rescue -0.3%, TDP-43 yeast inh 31.6µM* and Abeta yeast res inactive.
O=C1C=C(c2cc3ccccc3s2)C[C@@H](c2ccc(F)cc2)C1 was read as Glioma ERSR ind -1.6%, FUS suppressor inactive, aSyn rescue 0.5%, TDP-43 yeast inh 17.8µM* and Abeta yeast res inactive.
For O=C(NC(=S)Nc1ccccc1N1CCCC1)c1cccc(F)c1 the results were Glioma ERSR ind 1.6%, FUS suppressor inactive, MBNL1-CUG inh -0.5%, aSyn rescue 0.2%, TDP-43 yeast inh 0.0% and Abeta yeast res 7.94µM*.
Screening Cn1cccc1C(=O)Nc1nc(-c2ccccn2)cs1 returned Glioma ERSR ind 6.9%, FUS suppressor inconclusive, MBNL1-CUG inh -14.2%, aSyn rescue inconclusive, TDP-43 yeast inh 14.1µM* and Abeta yeast res inconclusive.
O=C(Nc1c2c(nn1-c1ccc(F)cc1)CSC2)c1ccc(S(=O)(=O)N2CCOCC2)cc1 was read as Glioma ERSR ind -4.7%, FUS suppressor inconclusive, MBNL1-CUG inh -3.6%, aSyn rescue 1.9%, TDP-43 yeast inh -3.0% and Abeta yeast res inactive.
Screening CCOC(=O)c1ccc(NC(=O)c2ccccc2N(C)S(=O)(=O)c2ccccc2)cc1 returned Glioma ERSR ind -5.5%, MBNL1-CUG inh -3.0%, aSyn rescue 5.6%, TDP-43 yeast inh 35.5µM* and Abeta yeast res inactive.
`CN(C)S(=O)(=O)c1ccc(N2CCCC2)c(C(=O)N2CCN(S(=O)(=O)c3ccc(F)c(F)c3)CC2)c1` gave Glioma ERSR ind -4.2%, FUS suppressor 28.2µM*, aSyn rescue 1.1%, TDP-43 yeast inh 16.3% and Abeta yeast res inactive.
For CCCCN(C)c1c2c(nc3ncnn13)CCCC2 the results were FUS suppressor inactive.
CCOc1c2ccoc2nc2c(OC)c(OC)ccc12 was read as Glioma ERSR ind 1.1%, FUS suppressor inactive, MBNL1-CUG inh inconclusive, aSyn rescue -4.1%, TDP-43 yeast inh 20.8% and Abeta yeast res inactive.
Cn1cc(-c2ccc3c(c2)OCO3)c2ccccc21 was read as Glioma ERSR ind 4.1%, FUS suppressor inactive, aSyn rescue 1.7%, TDP-43 yeast inh 25.1µM* and Abeta yeast res inactive.
`O=C(CCSCc1ccccc1F)N1CCN(c2ccc(F)cc2)CC1` gave Glioma ERSR ind -0.1%, FUS suppressor inactive, TDP-43 yeast inh 11.2µM* and Abeta yeast res inactive.
Screening O=C(O)CCCC(=O)Nc1ccc(Cl)c(Cl)c1 returned Glioma ERSR ind -1.1%, FUS suppressor inactive, MBNL1-CUG inh 9.2%, aSyn rescue -18.2%, TDP-43 yeast inh -2.3% and Abeta yeast res inactive.
`COc1ccc(C)cc1NC(=O)COCc1cc(-c2ccc(F)cc2)on1` gave Glioma ERSR ind -4.2%, FUS suppressor inconclusive, TDP-43 yeast inh 35.5µM* and Abeta yeast res inactive.
O=C(O)c1cncc(C#Cc2ccccc2)c1 was read as Glioma ERSR ind 6.3%, FUS suppressor inactive, MBNL1-CUG inh -5.5%, aSyn rescue 12.3%, TDP-43 yeast inh 21.2% and Abeta yeast res inactive.
CCn1c(-c2cccc(OC)c2)nc2cc(NC(C)=O)cc(C(=O)N3CCC[C@H]3C(=O)OC)c21 was read as Glioma ERSR ind 1.4%.
For C=CC[C@@H](CC(=O)N[C@H](CO)Cc1ccccc1)C(=O)N[C@@H](COC(=O)[C@@H](CC=C)CC(=O)OC(C)(C)C)Cc1c[nH]c2ccccc12 the results were Glioma ERSR ind -3.0%, FUS suppressor 17.8µM*, aSyn rescue 0.7%, TDP-43 yeast inh -6.2% and Abeta yeast res inactive.
Screening Cc1c(C(=O)N2CCN(C(C)C)CC2)sc2ncnc(NCc3ccco3)c12 returned Glioma ERSR ind -4.0%.
`O=C(O)c1ccc(/C=N/Nc2cccc(C(F)(F)F)c2)cc1` gave Glioma ERSR ind -6.4%, FUS suppressor inactive, MBNL1-CUG inh 7.8%, aSyn rescue -62.1%, TDP-43 yeast inh inconclusive and Abeta yeast res inactive.
O=C(O)c1ccc(N/N=C/c2ccc(-c3ccccc3)cc2)cc1 was read as Glioma ERSR ind 2.3%, FUS suppressor inactive, MBNL1-CUG inh inconclusive, aSyn rescue 0.8%, TDP-43 yeast inh 5.62µM* and Abeta yeast res inactive.
`CC(=O)N1N=C(c2cccc(Cl)c2)OC1c1cccc([N+](=O)[O-])c1` (configuration not stated) gave Glioma ERSR ind -1.5%, FUS suppressor inactive, aSyn rescue 2.9%, TDP-43 yeast inh 15.8µM* and Abeta yeast res inactive.
`O=C(COc1ccccc1)NC(=S)N1CCc2ccccc21` gave Glioma ERSR ind 6.5%, FUS suppressor inactive, aSyn rescue -4.7%, TDP-43 yeast inh 12.1% and Abeta yeast res inactive.
